Rows were chosen to be rich in hits. Some 7.3% of all compounds tested hit in one or more screens of this group.
NPC1 prom act = qHTS Assay for NPC1 Promoter Activators; hit rate 2.4% among 320,000; Potency, µM (highest dose often 9.22 µM), for inactives: at the highest dose activation, usual class: activators; Huh7 NPC1 promoter luciferase reporter, 24 h; further: % of control where 0% means no effect; nearly all actives have a fitted effect of over 60% in size
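Compounds in DMSO were transferred onto Huh7 NPC1-luciferase reporter cells pre-incubated 2 h; after 24 h at 37 °C, Amplite reagent was dispensed and luminescence recorded 10 min later.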
ELG1 genotox = qHTS screen for small molecules that induce genotoxicity in human embryonic kidney (HEK293T) cells expressing luciferase-tagged ELG1; HEK293T ELG1-luciferase reporter, luminescence, 16 h; Potency, µM (doses to about 46 µM), inactives show at the top dose activity change, positive = activation, usual class: activators; hit rate 1.3% among 330,000; AID 504466, 2011; further: % of control where 0% means no effect; nearly all actives have a fitted effect of over 60% in size
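Reporter readout depends on ELG1 protein level, which increases with genetic stress. After 16 hr compound exposure at 37 °C, luciferase activity was quantified using ONE-Glo.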
FLuc modulator = qHTS profiling assay for firefly luciferase inhibitor/activator using purifed enzyme and Km concentrations of substrates (counterscreen for miR-21 project). Luciferin 4-monooxygenase (Photinus pyralis), P08659. purified FLuc, Km substrates, luminescence inhibition. Potency, µM (series often up to 57.5 µM), without a hit: at the highest dose activity change, negative = inhibition, most hits filed as inhibitors. hit rate 6.9% among 360,000. AID 588342, 2011;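 further: plate controls were vehicle for no effect and reference inhibitor for full effect; nearly all actives have a fitted effect of over 55% in size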
Target sequence (P08659 whole entry, looked up): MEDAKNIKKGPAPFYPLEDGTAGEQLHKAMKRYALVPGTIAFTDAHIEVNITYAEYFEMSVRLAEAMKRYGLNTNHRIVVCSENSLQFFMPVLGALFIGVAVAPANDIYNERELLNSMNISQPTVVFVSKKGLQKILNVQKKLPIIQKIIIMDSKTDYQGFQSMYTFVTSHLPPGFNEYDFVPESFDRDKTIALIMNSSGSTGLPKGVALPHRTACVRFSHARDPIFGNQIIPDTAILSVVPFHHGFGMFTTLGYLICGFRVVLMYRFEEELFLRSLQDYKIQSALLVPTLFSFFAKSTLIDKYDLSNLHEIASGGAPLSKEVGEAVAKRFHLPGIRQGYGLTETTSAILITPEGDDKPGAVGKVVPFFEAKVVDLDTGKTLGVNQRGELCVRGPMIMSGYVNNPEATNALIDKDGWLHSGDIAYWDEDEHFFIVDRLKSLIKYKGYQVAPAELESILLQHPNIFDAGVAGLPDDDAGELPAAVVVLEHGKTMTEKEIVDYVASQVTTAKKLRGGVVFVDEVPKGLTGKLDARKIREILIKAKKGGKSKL
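Biochemical qHTS of compounds, final roughly 60 µM downward over six points, against 10 nM purified firefly luciferase using Km concentrations of substrates (10 uM D-luciferin, 10 uM ATP) in Tris acetate pH 7.5 buffer; luminescence output.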
Luc counter = Counterscreen for Luciferase (Kinase-Glo TM) Inhibition. Kinase-Glo luciferase, ATP luminescence, 8 min. Potency, µM (series often up to 38.3 µM), inactives show at the highest dose activity change, negative = inhibition, most hits filed as inhibitors. hit rate 0.28% among 200,000. AID 1379, 2008; further: on the % scale 0 is the no-effect control and ±100 the full control effect; nearly all actives have a fitted effect of over 60% in size
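Compounds were added to a substrate mix at pH 7.2 (50 mM imidazole, 10 uM ATP, within the enzyme's linear range), followed by Kinase-Glo detection reagent; luminescence was measured after 8 minutes at ambient temperature.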
SMN2 splice enh = qHTS Assay for Enhancers of SMN2 Splice Variant Expression; hit rate 2.8% among 210,000; Potency, µM (titrated, usually from 46.1 µM), for the others: top-dose activity change, positive = activation, most hits filed as activators; HEK293 SMN2-luciferase splicing reporter, luminescence, 30-36 h; further: % of control where 0% means no effect; nearly all actives have a fitted effect of over 55% in size
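qHTS luciferase splicing reporter: luminescence rises when SMN2 exon 7 is included in transfected HEK293 cells. Compound exposure lasted 30-36 h at 37C, with 4.5 mM final sodium butyrate as control, followed by a ONE-Glo read.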
Rab9 prom act = qHTS Assay for Rab9 Promoter Activators. Huh7 Rab9 promoter-luciferase reporter, luminescence, 24 h. Potency, µM (highest dose often 9.22 µM), for the others: at the top dose activation, negative = inhibition, actives largely listed as activators. hit rate 2.8% among 320,000; further: % of control where 0% means no effect; nearly all actives have a fitted effect of over 60% in size
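Quantitative HTS format; Huh7 Rab9-luciferase reporter cells (1500/well) receive compound 2 h post-plating, incubate 24 h at 37 °C, then get luciferase reagent for 10 min before luminescence reading.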
The depositor's hits bear a star; ? = inconclusive; . = not tested or not shown; [ ] = remark or other dose. The call rests on the fitted dose curve; in most records, active means well fitted curve in the direction sought with a large enough effect; inconclusive means small, poorly fitted or top-dose-only effect, or another doubt; inactive means no such curve, though single readings can be large; an effect the other way counts as inactive or inconclusive. Potency means the concentration at half of the fitted maximal effect.

SMILES	NPC1 prom act	ELG1 genotox	FLuc modulator	Luc counter	SMN2 splice enh	Rab9 prom act
CCCN(CCC)CC(O)Cn1cc(/C=C/C(=O)c2ccc(OCC)cc2)c2ccccc21 (centres undefined)	.	.	-18%	.	-40%	.
COCCNc1nnc(SC(C)C(=O)Nc2ccc(-c3nc4ccc(C)cc4s3)cc2)s1 (centres undefined)	1.6µM*	?	3µM*	.	.	0.28µM*
O=C(NCCc1ccccc1Cl)c1sc2ncccc2c1-n1cccc1	.	.	1%	.	.	.
CSC(N)=NCCCC(N)C(=O)O (centres undefined)	.	.	.	-3%	-3%	.
Cc1ccc(OCC(=O)Nc2ccc(Cl)cc2)c([N+](=O)[O-])n1	2.8µM*	?	.	.	.	?
Cc1cc(C2=NNC(=Nc3ccc(S(=O)(=O)N4CCOCC4)cc3)SC2)c(C)n1C	2%	0%	-17%	.	.	-3%
O=C(COC(=O)c1cnccn1)Nc1ccc2c(c1)OCO2	0%	-1%	0%	-2%	-14%	0%
O=C(Nc1nc(=S)ss1)c1ccc(Cl)cc1Cl	?	1%	15µM*	-3%	?	?
Cc1nnc(SCc2ccc(C(=O)Nc3cc(Cl)ccc3C)cc2)s1	-1%	0%	15µM*	0%	-29%	-6%
CCc1ccc(NC(=O)CN2C(=O)c3cccc4cccc2c34)cc1	.	.	4%	.	-10%	.
CCC(C)N1C(=O)S/C(=C/c2ccc(N3CCOCC3)cc2C)C1=O (centres undefined)	?	15%	7.6µM*	0%	-16%	?
Cn1c(=O)n(C)c2cc(NC(=O)c3ccccc3NS(C)(=O)=O)ccc21	6%	14%	27µM*	.	.	6%
CC(=O)OCC(=O)[C@]12OC(C)(C)O[C@@H]1C[C@H]1[C@H]3CC=C4C[C@@H](O)CC[C@]4(C)[C@H]3CC[C@]12C	.	.	.	-4%[7.66 µM]	-1%[9.22 µM]	.
COc1ccc(Cl)cc1NC(=O)Cn1c(=O)n2nc(-c3ccccc3)nc2c2ccccc21	.	.	0%	.	-11%	.
C=CCNc1nc(-c2cccs2)c(CC(=O)O)s1	2%	-1%	-1%	.	.	0%
COc1ccc(N=C2SCC(=O)N2Cc2ccccc2)cc1	-2%	9%	-10%	-1%	-13%	-1%
Cc1ccc(-n2cc(CNC(C)c3cnn(C)c3C)c(-c3ccc(F)cc3)n2)cc1 (centres undefined)	-4%	-7%	15µM*	.	.	-1%
COc1cccc(N2CCN(C(=O)CCc3c(C)nc4c(c3C)c(=O)n(C)c(=O)n4C)CC2)c1	.	.	-4%	.	-9%	.
COC(=O)c1sccc1S(=O)(=O)N1CCN(c2cccc(C)c2C)CC1	.	.	-9%	.	.	.
COc1cccc(-c2noc(COc3ccc(C(C)(C)C)cc3)n2)c1	.	.	-2%	.	2%	.
CCC(=O)Oc1cccc(C(=O)Nc2cccc(NC(=O)c3ccco3)c2)c1	3%	-9%	?	.	.	-3%
Cc1cc(N/N=C/c2ccccc2)nc(N2CCOCC2)n1	5%	9%	12µM*	.	.	1%
COc1cccc(C(=O)O/N=C(\N)c2ccccn2)c1OC	?	1.8µM*	0.95µM*	.	.	0.71µM*
COc1ccc(NC(=O)C2CCCN(c3nccc(C)n3)C2)cc1 (centres undefined)	-1%	1%	-1%	-4%	-8%	-10%
COc1cccc(C(=O)NC(=S)Nc2ccc(Cl)c(C(=O)O)c2)c1	.	.	?	1%	-3%	.
SMILES	NPC1 prom act	ELG1 genotox	FLuc modulator	Luc counter	SMN2 splice enh	Rab9 prom act
COc1cccc(C(=O)Nc2c(F)cccc2F)c1	-1%	3%	-4%	.	.	19%
C=C(C(=O)OCC)C(=O)c1ccccc1	.	.	.	1%	10%	.
CCCCCC(=O)CC[C@@H]1[C@@H](C/C=C\CCCC(=O)O)[C@@H](O)C[C@H]1O	.	.	.	2%	12%	.
Cc1ccn2c(c1)nc(=O)c1cc(S(=O)(=O)N3CCCCC3)c(Cl)cc12	.	.	-3%	.	3%	.
Cn1cccc1C(=O)NCCc1ccc(Cl)cc1	2.8µM*	?	15µM*	.	.	2.5µM*
Cc1coc2c1c(C)cc1oc(=O)c(CC(=O)NCc3ccc(Cl)cc3)c(C)c12	.	.	-7%	.	13%	.
Nc1nonc1C(=O)N/N=C/c1ccc(-c2cccc(C(=O)O)c2)o1	0%	1%	17µM*	3%	19%	19%
Cc1ccc(-n2ncc3c(NCc4ccccc4)ncnc32)cc1C	.	.	21µM*	.	.	.
Cc1nc2sc3c(c2c(=O)o1)CCCC3	-1%	3%	0%	-2%	-8%	-1%
COc1cnc(-c2ccccn2)[nH]c1=O	0%	5%	-2%	0%	-75%	4%
COc1ccc(-n2c(=O)c3c4c(sc3n(CC(=O)N3CCCCC3C)c2=O)CCC4)c(OC)c1 (centres undefined)	.	.	5%	.	-6%	.
Cc1cc(OCC(=O)N2CCOCC2)ccc1[N+](=O)[O-]	3.2µM*	?	24µM*	.	.	2.8µM*
CCN1C(=O)S/C(=C\c2ccc(N3CCOCC3)cc2C)C1=O	2µM*	?	2.7µM*	.	.	2µM*
COc1ccc(-c2cc(C(=O)NCCN3CCOCC3)c3ccccc3n2)cc1	0%	-1%	17µM*	8%	-6%	1%
COc1ccc(C(=O)Nc2cc(OC)ccc2OC)cc1	-2%	3%	24µM*	-6%	-2%	17%
Cc1ccc(-n2c(C)cc(/C=c3/sc4nc5ccccc5n4c3=O)c2C)cc1	-22%	-1%	1.2µM*	-5%	-79%	-28%
Cc1cc(NC(=S)Nc2ccc(C)c(Cl)c2)n[nH]1	?	?	17µM*	2%	18µM*	?
CC1CC2(C)Oc3ccccc3C3OCC1(COC(=O)Nc1ccccc1)C(C)C32 (centres undefined)	.	.	.	2%	.	.
O=C(Nc1ccc(OC(=O)c2ccco2)cc1)c1ccco1	9%	7%	4.8µM*	13µM*	17%	4%
Nc1cccc2c1C(=O)N(CCOc1ccccc1F)C2=O	0.35µM*	0.41µM*	0.76µM*	.	.	0.35µM*
O=C(CSc1nnc(-c2ccccc2Cl)o1)N1CCCc2ccccc21	.	.	24µM*	.	1%	.
COc1cccc(-c2csc(NC(=O)Nc3ccccc3)n2)c1	-2%	-17%	13µM*	.	.	-5%
CCn1c(SCc2nc3ccccc3s2)nnc1-c1ccccc1	3%	13µM*	15µM*	16%	-3%	1%
O=C(Nc1ccc(C(=O)N2CCCC2)cc1)c1ccccc1F	?	8.2µM*	?	?	?	?

Screens as filed in PubChem BioAssay.
